{"source": "the supplement of paper PMC8728848", "binders": {"B1": {"name": "MXA PilAct-eGFP (Myxococcus xanthus), Q59589 (protein)", "chain": "MRVSRFNPRNRGFTLIELMIVVAIIGILAAIAIPNFIKFQARSKQSEAKTNLKALYTAQKSFFSEKDRYSDFANEIGFAPERGNRYGYRVSAAAGDCEVRNAADLPVPAAGVPCISNDSFRFGANSAIDDPTPVVARFVPQGAAGWNTTLGVQPTIADCPNCNFFAGARGNADNEATFDDWVIAGFEGSGQVGPCSEAGNVASGTPYNTRNDVACDGAAQ"}}, "assay_in_all_cases": "glycan array binding signal (z-score within array); higher = stronger binding", "conditions_in_all_cases": "glycan notation: IUPAC condensed, linker removed", "key": {"[1]": {"target": "Fuc(a1-2)Gal(b1-3)GalNAc(a1-3)[Fuc(a1-2)]Gal(b1-4)Glc", "how_it_was_run": "(§1)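 The Consortium for Functional Glycomics database supplied 3228 glycan arrays, of which those lacking an available protein sequence were dropped. The binding signal, a within-array Z-score, was averaged across arrays of the same protein sequence and across linkers. Negative scores can be read as non-binding.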"}, "[2]": {"target": "Fuc(a1-2)Gal(b1-3)GlcNAc(b1-3)GalNAc", "how_it_was_run": "as §1"}, "[3]": {"target": "Fuc(a1-2)Gal(b1-3)GlcNAc(b1-3)[Neu5Ac(a2-6)Gal(b1-4)GlcNAc(b1-6)]Gal(b1-4)Glc", "how_it_was_run": "as §1"}, "[4]": {"target": "Fuc(a1-2)Gal(b1-4)GlcNAc(b1-3)Gal(b1-4)GlcNAc", "how_it_was_run": "as §1"}, "[5]": {"target": "Fuc(a1-2)Gal(b1-4)GlcNAc(b1-3)Gal(b1-4)GlcNAc(b1-3)Gal(b1-4)GlcNAc", "how_it_was_run": "as §1"}, "[6]": {"target": "Fuc(a1-2)Gal(b1-4)[Fuc(a1-3)]GlcNAc(b1-2)Man(a1-3)[Fuc(a1-2)Gal(b1-4)[Fuc(a1-3)]GlcNAc(b1-2)Man(a1-6)]Man(b1-4)GlcNAc(b1-4)[Fuc(a1-6)]GlcNAc", "how_it_was_run": "as §1"}, "[7]": {"target": "Fuc(a1-2)Gal(b1-4)[Fuc(a1-3)]GlcNAc(b1-3)Gal(b1-4)[Fuc(a1-3)]GlcNAc(b1-3)Gal(b1-4)[Fuc(a1-3)]GlcNAc", "how_it_was_run": "as §1"}, "[8]": {"target": "Fuc(a1-2)Gal3S(b1-4)GlcNAc", "how_it_was_run": "as §1"}, "[9]": {"target": "Fuc(a1-2)[Gal(a1-3)]Gal(b1-4)GlcNAc", "how_it_was_run": "as §1"}, "[10]": {"target": "Fuc(a1-2)[Gal(a1-3)]Gal(b1-4)GlcNAc(b1-2)Man", "how_it_was_run": "as §1"}, "[11]": {"target": "Fuc(a1-2)[GalNAc(a1-3)]Gal(b1-4)GlcNAc(b1-2)Man(a1-3)[Fuc(a1-2)[GalNAc(a1-3)]Gal(b1-4)GlcNAc(b1-2)Man(a1-6)]Man(b1-4)GlcNAc(b1-4)GlcNAc", "how_it_was_run": "as §1"}, "[12]": {"target": "Fuc(a1-2)[GalNAc(a1-3)]Gal(b1-4)GlcNAc(b1-3)Gal(b1-4)GlcNAc", "how_it_was_run": "as §1"}, "[13]": {"target": "Fuc(a1-2)[GalNAc(a1-3)]Gal(b1-4)GlcNAc(b1-6)GalNAc", "how_it_was_run": "as §1"}, "[14]": {"target": "Fuc(a1-3)[Gal(b1-4)]GlcNAc(b1-6)[Gal(b1-3)GlcNAc(b1-3)]Gal(b1-4)Glc", "how_it_was_run": "as §1"}, "[15]": {"target": "Fuc(a1-3)[GalNAc(b1-4)]GlcNAc", "how_it_was_run": "as §1"}, "Gal(a1-3)Gal(b1-3)GlcNAc": {"target": "Gal(a1-3)Gal(b1-3)GlcNAc", "how_it_was_run": "as §1"}, "[16]": {"target": "Gal(b1-3)GlcNAc(b1-2)Man(a1-3)[GlcNAc(b1-4)][Gal(b1-3)GlcNAc(b1-2)Man(a1-6)]Man(b1-4)GlcNAc(b1-4)GlcNAc", "how_it_was_run": "as §1"}, "[17]": {"target": "Gal(b1-3)GlcNAc(b1-3)Gal(b1-4)GlcNAc(b1-2)[Gal(b1-3)GlcNAc(b1-3)Gal(b1-4)GlcNAc(b1-6)]Man(a1-6)[Gal(b1-3)GlcNAc(b1-3)Gal(b1-4)GlcNAc(b1-2)Man(a1-3)]Man(b1-4)GlcNAc(b1-4)[Fuc(a1-6)]GlcNAc", "how_it_was_run": "as §1"}, "[18]": {"target": "Gal(b1-3)GlcNAc(b1-3)Gal(b1-4)GlcNAc(b1-3)Gal(b1-4)GlcNAc(b1-2)[Gal(b1-3)GlcNAc(b1-3)Gal(b1-4)GlcNAc(b1-3)Gal(b1-4)GlcNAc(b1-6)]Man(a1-6)[Gal(b1-3)GlcNAc(b1-3)Gal(b1-4)GlcNAc(b1-3)Gal(b1-4)GlcNAc(b1-2)Man(a1-3)]Man(b1-4)GlcNAc(b1-4)[Fuc(a1-6)]GlcNAc", "how_it_was_run": "as §1"}, "[19]": {"target": "Gal(b1-3)[Fuc(a1-4)]GlcNAc(b1-3)Gal(b1-3)[Fuc(a1-4)]GlcNAc", "how_it_was_run": "as §1"}, "Gal(b1-4)Glc": {"target": "Gal(b1-4)Glc", "how_it_was_run": "as §1"}, "[20]": {"target": "Gal(b1-4)GlcNAc(b1-3)Gal(b1-4)GlcNAc(b1-2)[Gal(b1-4)GlcNAc(b1-3)Gal(b1-4)GlcNAc(b1-6)]Man(a1-6)[Gal(b1-4)GlcNAc(b1-3)Gal(b1-4)GlcNAc(b1-2)Man(a1-3)]Man(b1-4)GlcNAc(b1-4)GlcNAc", "how_it_was_run": "as §1"}, "[21]": {"target": "Gal(b1-4)GlcNAc(b1-3)Gal(b1-4)GlcNAc(b1-3)Gal(b1-4)GlcNAc(b1-3)Gal(b1-4)GlcNAc(b1-2)[Gal(b1-4)GlcNAc(b1-3)Gal(b1-4)GlcNAc(b1-3)Gal(b1-4)GlcNAc(b1-3)Gal(b1-4)GlcNAc(b1-6)]Man(a1-6)[Gal(b1-4)GlcNAc(b1-3)Gal(b1-4)GlcNAc(b1-3)Gal(b1-4)GlcNAc(b1-3)Gal(b1-4)GlcNAc(b1-2)Man(a1-3)]Man(b1-4)GlcNAc(b1-4)[Fuc(a1-6)]GlcNAc", "how_it_was_run": "as §1"}, "[22]": {"target": "Gal(b1-4)GlcNAc(b1-6)Gal(b1-4)GlcNAc", "how_it_was_run": "as §1"}, "Gal(b1-4)GlcNAc6P": {"target": "Gal(b1-4)GlcNAc6P", "how_it_was_run": "as §1"}, "Gal3S(b1-4)GlcNAc": {"target": "Gal3S(b1-4)GlcNAc", "how_it_was_run": "as §1"}}, "note": "The entries come from a sample that favours the strongest signals as a whole.", "data": [{"binder": "B1", "values": [{"measurement": "glycan array binding signal (z-score)", "setting": "[1]", "value": 0.469}, {"measurement": "glycan array binding signal (z-score)", "setting": "[2]", "value": -0.348}, {"measurement": "glycan array binding signal (z-score)", "setting": "[3]", "value": -0.4}, {"measurement": "glycan array binding signal (z-score)", "setting": "[4]", "value": 0.643}, {"measurement": "glycan array binding signal (z-score)", "setting": "[5]", "value": 2.63}, {"measurement": "glycan array binding signal (z-score)", "setting": "[6]", "value": -0.459}, {"measurement": "glycan array binding signal (z-score)", "setting": "[7]", "value": -0.292}, {"measurement": "glycan array binding signal (z-score)", "setting": "[8]", "value": -0.55}, {"measurement": "glycan array binding signal (z-score)", "setting": "[9]", "value": 0.335}, {"measurement": "glycan array binding signal (z-score)", "setting": "[10]", "value": -0.112}, {"measurement": "glycan array binding signal (z-score)", "setting": "[11]", "value": 3.39}, {"measurement": "glycan array binding signal (z-score)", "setting": "[12]", "value": -0.546}, {"measurement": "glycan array binding signal (z-score)", "setting": "[13]", "value": 0.269}, {"measurement": "glycan array binding signal (z-score)", "setting": "[14]", "value": -0.768}, {"measurement": "glycan array binding signal (z-score)", "setting": "[15]", "value": -1.22}, {"measurement": "glycan array binding signal (z-score)", "setting": "Gal(a1-3)Gal(b1-3)GlcNAc", "value": -1.1}, {"measurement": "glycan array binding signal (z-score)", "setting": "[16]", "value": 0.003}, {"measurement": "glycan array binding signal (z-score)", "setting": "[17]", "value": 6.11}, {"measurement": "glycan array binding signal (z-score)", "setting": "[18]", "value": 4.94}, {"measurement": "glycan array binding signal (z-score)", "setting": "[19]", "value": -2.03}, {"measurement": "glycan array binding signal (z-score)", "setting": "Gal(b1-4)Glc", "value": -1.09}, {"measurement": "glycan array binding signal (z-score)", "setting": "[20]", "value": -0.993}, {"measurement": "glycan array binding signal (z-score)", "setting": "[21]", "value": 3.46}, {"measurement": "glycan array binding signal (z-score)", "setting": "[22]", "value": 0.221}, {"measurement": "glycan array binding signal (z-score)", "setting": "Gal(b1-4)GlcNAc6P", "value": 0.348}, {"measurement": "glycan array binding signal (z-score)", "setting": "Gal3S(b1-4)GlcNAc", "value": -0.174}]}]}
